Test system: PDGFRA
Conditions: concentration: 1 μM, replicates: in singlicate; n = 1
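Further: KINOMEscan kinase panel screen.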

Structure (SMILES) | %Inh [%]
CCC(CC)(CC)n1cnc2c(N)ncnc21 [SKF-97620] | 24
Cc1ccc(NC(=O)c2cccc(C#N)c2)cc1-c1ccc(C(=O)Nc2ccncc2)cc1 [GSK1398463] | 86
CSc1nn2c(=O)cc(N3CCOCC3)nc2n1Cc1cccc(Cl)c1Cl [GSK2347225] | 0
FC(F)(F)c1cc(Nc2nccc(-c3c(-c4ccc(Cl)cc4)nn4ncccc34)n2)ccc1Cl [GW829351] | 0
CC(=O)Nc1n[nH]c2ncc(-c3ccccc3)cc12 [SB-548492] | 51
O=C(Nc1n[nH]c2nc(-c3ccco3)c(Br)cc12)c1ccc(CN2CCCC2)cc1.O=C(O)[C@H](O)[C@@H](O)C(=O)O [SB-742352] | 50
O=C(NCCCN1CCCC1=O)c1cnc(NCc2cc(Cl)ccc2Cl)nc1NC1CCNCC1 | 0
Nc1nccc2scc(-c3ccc4c(c3)CCN4C(=O)Cc3cc(F)ccc3F)c12 [GSK2587663] | 0
CN1CCC(n2cnc(-c3ccc(F)cc3)c2-c2ccnc(NC3CCNCC3)n2)CC1 [SB-229482] | 11
Oc1ccc2ncnc(Nc3ccc(OCc4ccccc4)cc3)c2c1 [GI262866] | 0
COc1ccc(NC(=O)c2ccc(-c3cc(-c4nnc(C)o4)ccc3C)cc2)cc1 [GW595885] | 0
CC(C)N1CCC(n2cnc(-c3ccc(F)cc3)c2-c2ccnc(N)n2)CC1 [SB-223132] | 0
COc1ccc(Nc2nccc(N3CCC(NC(=O)Nc4ccc5c(c4)OCO5)C3)n2)cc1 (centres unmarked) [GSK1379745] | 0
COC(=O)c1cccc(NC(=O)NCCNc2ccnc(Nc3ccc(F)cc3)n2)c1 [GSK1379883] | 0
COc1cc2c(Nc3cccc(NC(=O)c4ccccc4)c3)ncnc2cc1OCCCN1CCOCC1 [GSK223810] | 63
O=C(Nc1ccccc1)Nc1ccc(Oc2ccc3nccn3n2)cc1 | 83
Nc1nc(-c2ccccn2)c(-c2ccnc3ccccc23)s1 [GW548057] | 1
Cc1ccc(O)cc1Nc1cc(C(F)(F)F)nc2ccc(-c3ccncc3)cc12 [GW630823] | 0

Structure (SMILES) | %Inh [%]
Fc1cccc(COc2ccc(Nc3ncnc4sc(-c5ccc[nH]5)cc34)cc2Cl)c1 [GW707818] | 0
Fc1cccc(COc2ccc(Nc3ncnc4cc[nH]c34)cc2Cl)c1 | 22
Nc1nc(-c2ccc3c(N)n[nH]c3c2)cc(N2CCC[C@@H](C(=O)Nc3ccccc3)C2)n1.O=C(O)C(F)(F)F.O=C(O)C(F)(F)F [GSK2288359] | 15
O=C(CCO)NCCn1ccc2ncnc(Nc3ccc(Oc4cccc(C(F)(F)F)c4)c(Cl)c3)c21 | 0
CNc1nccc(-c2c(-c3ccc(F)cc3)ncn2CCCN2CCOCC2)n1 [SB-222516] | 0
Cc1ccc(C)c(NC(=O)NCCNc2ccnc(Nc3ccc(F)cc3)n2)c1 [GSK1379878] | 0
CC(C)(C)c1ccc(-n2cnc3c(N)ncnc32)cc1 [SKF-97263] | 13
CS(=O)(=O)CCNCc1nc(-c2ccc3ncnc(Nc4ccc(OCc5cccc(F)c5)c(Cl)c4)c3c2)cs1.Cl [GW583340] | 0
CCCc1ccc(S(=O)(=O)NC2CCN(c3ccnc(Nc4ccc(OC)cc4)n3)C2)cc1 (centres unmarked) [GSK1379737] | 0
FC(F)(F)c1ccc(-c2nn3ncccc3c2-c2ccnc(Nc3cccc(C(F)(F)F)c3)n2)cc1 [GW828205] | 0
Cc1cccc(-c2nc(Nc3ccc4[nH]nnc4c3)c3ccccc3n2)n1 [GW867587] | 0
O=C(Nc1ccccc1F)NC1CCN(c2ccnc(Nc3ccc(F)cc3)n2)C1 (centres unmarked) [GSK1379722] | 0
COc1ccc(NC(=O)Nc2ccc(C)c(-c3ccc(C(=O)Nc4ccncc4)cc3)c2)cc1 [GSK1398475] | 28
Clc1ccc(-c2cc(-c3c[nH]nc3-c3ccccn3)ccn2)cc1 [GW681251] | 0
Clc1cc(Nc2ncnc3cc[nH]c23)ccc1OCc1ccccn1 | 29
CNc1nccc(-c2c(-c3ccc(F)cc3)ncn2C2CCN(C)CC2)n1 [SB-222903] | 0
c1ccc(-c2ccc3c(-c4ccnc(Nc5ccc6c(c5)OCCO6)n4)cnn3n2)cc1 [GW818941] | 8

Reference: PMC5540273 (PLoS ONE, 2017)
